FEN1 inh: qHTS Assay for the Inhibitors of Human Flap endonuclease 1 (FEN1) | P39748 | Recombinant FEN1 flap cleavage, fluorescence, 15 min | Potency, µM (titrated, usually from 114 µM), for inactives: top-dose activity change, negative = inhibition, actives largely listed as inhibitors | 390,000 tested, 0.35% active; also: potency is read from the fitted curve at half-maximal effect; % is scaled to controls: 0 for no effect and ±100 for the full control effect; nearly all actives have a fitted effect of over 65% in size
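Steps: FEN1 (10 nM) dispensed; compound added by pin tool; 15 min at room temperature; substrate added to 50 nM final; reads at 0 min and 15 min; data normalized and fitted (four-parameter Hill).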
Pol kappa inh: qHTS for Inhibitors of Polymerase Kappa; DNA polymerase kappa (Homo sapiens), Q9UBT6; Potency, µM (highest dose often 107 µM), without a hit: top-dose activity, negative = inhibition, hits mostly inhibitors; purified Pol kappa, fluorescent DNA synthesis assay, 10 min; 400,000 tested, 0.53% active; also: potency is read from the fitted curve at half-maximal effect; % is scaled to controls: 0 for no effect and ±100 for the full control effect
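Kinetic fluorescence readout at 0 and 10 min followed reaction start with substrate at 50 nM final. Beforehand, enzyme (10 nM Pol kappa) stood 15 min with compound at room temperature; buffer-only wells were negative controls.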
POLB inh: qHTS Assay for Inhibitors of DNA Polymerase Beta; P06746; Pol beta primer extension/strand displacement, fluorescence kinetic; Potency, µM (top dose mostly 114 µM), for inactives: top-dose activity change, negative = inhibition, actives largely listed as inhibitors; 340,000 tested, 1.3% active; AID 485314, 2010; also: potency is read from the fitted curve at half-maximal effect; % is scaled to controls: 0 for no effect and ±100 for the full control effect
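Values derive from four-parameter Hill fits of normalized kinetic data: reads at 0 and 10 min following addition of 50 nM substrate to 10 nM Pol beta preincubated 15 min with compound.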
Pol eta inh: qHTS for Inhibitors of Polymerase Eta. DNA polymerase eta (Homo sapiens), Q9Y253. recombinant Pol eta, fluorescent DNA replication assay. Potency, µM (doses to about 114 µM), for the others: at the top dose activity change, negative = inhibition, actives largely listed as inhibitors. 390,000 tested, 1.2% active. AID 588591, 2011; also: potency is read from the fitted curve at half-maximal effect; % is scaled to controls: 0 for no effect and ±100 for the full control effect
Target sequence (Q9Y253 whole entry, looked up): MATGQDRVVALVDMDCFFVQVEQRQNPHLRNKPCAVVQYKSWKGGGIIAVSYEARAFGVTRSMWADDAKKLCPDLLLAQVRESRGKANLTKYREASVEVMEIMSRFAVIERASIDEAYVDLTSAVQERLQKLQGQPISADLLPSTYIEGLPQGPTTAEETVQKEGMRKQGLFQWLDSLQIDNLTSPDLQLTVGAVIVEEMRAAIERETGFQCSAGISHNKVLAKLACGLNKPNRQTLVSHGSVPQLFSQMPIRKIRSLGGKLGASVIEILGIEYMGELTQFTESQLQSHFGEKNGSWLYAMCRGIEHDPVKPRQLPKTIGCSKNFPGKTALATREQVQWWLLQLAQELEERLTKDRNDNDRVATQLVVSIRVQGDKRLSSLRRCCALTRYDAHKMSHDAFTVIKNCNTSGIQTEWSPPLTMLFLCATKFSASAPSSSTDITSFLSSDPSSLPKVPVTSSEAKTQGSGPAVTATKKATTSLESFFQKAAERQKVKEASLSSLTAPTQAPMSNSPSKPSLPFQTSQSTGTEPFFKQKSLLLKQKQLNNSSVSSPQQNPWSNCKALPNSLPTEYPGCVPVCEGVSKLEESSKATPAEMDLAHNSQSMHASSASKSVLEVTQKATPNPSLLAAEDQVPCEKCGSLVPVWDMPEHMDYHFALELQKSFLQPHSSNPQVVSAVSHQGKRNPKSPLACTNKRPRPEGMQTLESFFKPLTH
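Fluorescent replication assay: 50 nM final substrate added after a 15 min room-temperature compound preincubation with 10 nM enzyme. Signal taken at 0 min and again at 10 min.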
POLI inh: qHTS for Inhibitors of Polymerase Iota. DNA polymerase iota (Homo sapiens), Q9UNA4. Pol iota fluorescent replication assay, 10 min. Potency, µM (doses to about 115 µM), for inactives: top-dose activity, negative = inhibition, usual class: inhibitors. 390,000 tested, 1% active. AID 588590, 2011; also: potency is read from the fitted curve at half-maximal effect
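Pol iota at 10 nM preincubated 15 min with compounds at room temperature; reaction started with fluorescent substrate, 50 nM final. Fluorescence read kinetically at 0 and 10 min; buffer-only wells as negative control.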
PI5P4Ka inh: qHTS for Inhibitors of phosphatidylinositol 5-phosphate 4-kinase (PI5P4K); PI5P4Kalpha enzyme, ADP-Glo luminescence, 60 min; hits give low values; AID 652105, 2013; max response, %; Phosphatidylinositol 5-phosphate 4-kinase type-2 alpha (Homo sapiens), P48426; 330,000 tested, 1.2% active; active = max response of -50% or lower; inconclusive = between -30% and -50%; inactive = -30% or higher; also: value at the top dose of about 77 µM; % is scaled to controls: 0 for no effect and ±100 for the full control effect
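Reactions run in 0.038 M HEPES pH 7.4, 0.28 mM EGTA, 0.1% CHAPS and 5% DMSO, with PI5P4Kalpha, substrate, compound and 5 microM ATP final, one hour at room temperature. Readout is ADP-Glo luminescence.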
* marks the source's active call; other numbers are inactive results; u = inconclusive; x = no result shown; [ ] = dose if it differs, or a comment. The list is not random: actives were taken first. Their share in the collection is about 2.8%. Unless noted, calls follow the shape of the dose curve; as a rule, active = well fitted curve in the direction sought with a large enough effect; inconclusive = small, poorly fitted or top-dose-only effect, or another doubt; inactive = no such curve, though single readings can be large; an effect the other way counts as inactive or inconclusive.

SMILES	FEN1 inh	Pol kappa inh	POLB inh	Pol eta inh	POLI inh	PI5P4Ka inh
CCCn1c(SCC(=O)NC(=O)NCc2ccco2)n[nH]c1=O	x	x	14µM*	x	x	x
CC(C)(C)C1CCc2c(sc3nnn(CCOc4ccccc4)c(=O)c23)C1 (centres undefined)	8%	-10%	25µM*	x	-9%	x
Cc1ccc(-c2csc(NC(=O)c3ccc([N+](=O)[O-])o3)n2)cc1	-16%	1%	1%	79µM*	-7%	-15
COc1cccc2sc(Nc3nc4ccc(NC(C)=O)cc4s3)nc12	u	45µM*	u	u	16µM*	0
CCOc1ccc(-c2nc(SC(C(C)=O)C(=O)N(C)C)c3c(=O)n(C)c(=O)n(C)c3n2)cc1 (centres undefined)	17%	-6%[60.1 µM]	-2%	-9%	7%	x
CN(C)C(CNC(=O)CCOc1ccccc1)c1ccco1 (centres undefined)	-13%	79µM*	u	u	32µM*	-2
CC1(C)[C@@H](O)CC[C@]2(C)C3C(O)C=C4[C@H]5C[C@@](C)(CO)CC[C@]5(C)CC[C@]4(C)[C@]3(C)CC[C@@H]12 (some centres undefined)	-1%	-9%	0%	u	29%	-62*
COc1ccc(-n2c(/C=C/c3cccc4ccccc34)nc3ccccc3c2=O)cc1Cl	12%	4%[60.1 µM]	-23%	-28%	6%	x
CCC(C(=O)NC(C)(C)C)N(Cc1ccco1)C(=O)CNS(=O)(=O)c1ccc(OC)cc1 (centres undefined)	8%	1%	12%	-15%	11%	4
COc1ccc(C2=CC3=C(Br)C(=O)C(C)(OC(=O)c4ccco4)C(=O)C3=CO2)cc1 (centres undefined)	40µM*	79µM*	20µM*	u	18µM*	-74*
O=C(COc1ccccc1)NCC(=O)N/N=C/c1ccccc1	12%	-4%	9%	-19%	19%	7
O=C(CCn1cccc1)NCc1ccc2c(c1)OCO2	-2%	u	50µM*	u	u	-27
CC1CCN(C(=O)CSc2nc3ncccc3[nH]2)CC1	-7%	-8%	0%	5%	13%	-4
CN(CC(=O)Nc1cccc(F)c1)C(=O)CCCN1C(=O)c2cccc3cccc(c23)C1=O	-9%	-1%	x	-5%	5%	3
CCCCNC(=O)C1(C)CCCCN1C(=O)c1ccc(OC)c(C(F)(F)F)c1 (centres undefined)	x	x	x	x	x	7
O=C(NCc1ccco1)c1cccn2c(=O)c3cc4ccccc4cc3nc12	x	x	14µM*	x	x	x
Cc1nnc(SCC(=O)NC2CCCCC2)n1N	-7%	-10%	x	-3%	8%	-5
Cc1cc(C(=O)N/N=C/c2cc(N=Nc3ccccc3)ccc2O)n[nH]1	8%	-3%	25µM*	-7%	2%	-26
O=C(c1cccc(C(=O)N2CCN(c3ncccn3)CC2)c1)N1CCN(c2ncccn2)CC1	-9%	3%	-11%	-14%	18%	2
COc1cc2c(cc1OC)-c1c(oc3cc(O)cc(O)c3c1=O)CO2	x	32µM*	x	x	x	x
O=C(O)CCC(=O)Nc1ccccc1N1CCOCC1	7%	0%	0%	-4%	11%	0
Cc1ccc(NC(=O)CCn2c(=O)c3cccn3c3ccccc32)c(Cl)c1	-4%	-21%	7%	-8%	12%	x
Cc1ccc(Cn2c(C3CCCN3c3nc(-c4cc(Cl)c(N)c(Cl)c4)cs3)nc3cc(C(=O)NCCCO)ccc32)cc1 (centres undefined)	6%	-11%	x	-12%	45µM*	1

Source: PubChem BioAssay
